Drawing on PubChem BioAssay (Tox21), this text covers Potency for 40 compounds.

Records with an inconclusive call do not appear. A call without a number means that no potency is given here. Activity calls are given as the source filed them. Calls come from the whole dose curve; as a rule, active = well fitted cell-killing curve with a large enough effect in the repeat runs; inconclusive = weak or mixed curves, or effect the other way; inactive = flat fitted curve, though single readings scatter.

This assay can be described thus: qHTS assay to identify small molecule antagonists of the androgen receptor (AR) signaling pathway using the MDA cell line - cell viability counter screen (AID 743041; note: nearly all actives have a fitted effect of over 45% in size). Particulars: MDA-kb2 viability, CellTiter-Fluor, 16 h, cells co-treated with R1881 androgen agonist; series mostly up to 70.3 µM. An excerpt: National Center for Advancing Translational Sciences [NCATS]
NIH Chemical Genomics Center [NCGC]
U.S. Environmental Protection Agency [EPA]
National Institutes of Environmental Health Sciences [NIEHS]
National Toxicology Program [NTP]
U.S. Food and Drug Administration [FDA]
Androgen receptor (AR), a nuclear hormone receptor, plays a critical role in AR-dependent prostate cancer and other androgen related diseases. Endocrine disrupting chemicals (EDCs) and their interactions with steroid hormone receptors like AR may cause disruption of normal endocrine function as well as interfere with metabolic homeostasis, reproduction, developmental and behavioral functions. To identify the compounds that inhibit AR signaling, MDA-kb2 AR-luc cell line (from ATCC, deposited by Wilson et al.) was used to screen the Tox21 10K compound library. MDA-kb2 AR-luc cell line is human breast carcinoma cell line that was stably transfected with a luciferase reporter gene under control of the MMTV promoter containing response elements for both androgen receptor (AR) and glucocorticoid receptor (GR). The cytotoxicity of the Tox21 compound library against the MDA-kb2 AR-luc cell line was tested in parallel by measuring the cell viability using CellTiter-Fluor assay (Promega, Madison, WI) in the same wells.
Tox21 Assay Protocol Summary:
MDA-kb2 AR-luc cells were dispensed at 3,000 cells/4 uL/well of culture medium into white wall/solid-bottom 1536-well plates using a Multidrop Combi (ThermoFisher Scientific, Waltham, MA) dispenser. After the assay plates were incubated at a 37C and 0% CO2 for 5 hr, 23 nL of compounds dissolved in DMSO, positive controls or DMSO only was transferred to the assay plate by a Pintool station (Kalypsys, San Diego, CA), followed by addition of 1 uL of agonist (R1881) in culture medium using a Bioraptr Flying Reagent Dispenser (FRD) workstation (Beckman Coulter, Indianapolis, IN, USA). The plates were incubated at a 37C and 0% CO2 for 16 h. After 15.5 h incubation, 1uL of CellTiter-Fluor reagent (Promega) was added using a Bioraptr FRD to each plate for measuring cytotoxicity. The fluorescence intensity was quantified on a ViewLux plate reader (PerkinElmer, Shelton, CT) following 30 min incubation at 37C and 0% CO2.
For the compound `CN1Cc2c(N)cccc2C(c2ccccc2)C1` (stereo not given), the Potency result is “inactive”.

As for `CC(C)(CO)CO`, the Potency result is “inactive”.

Take `OC[C@H]1O[C@@H](Oc2ccc(O)cc2)[C@H](O)[C@@H](O)[C@@H]1O`: the Potency result is “inactive”.

With `C=C1C[C@]23C[C@@]1(O)CC[C@H]2[C@@]12C=C[C@H](O)[C@@](C)(C(=O)O1)[C@H]2[C@@H]3C(=O)O`, the Potency result is “inactive”.

Take `Cc1ccc([N+](=O)[O-])cc1N`: the Potency entry is “inactive”.

As for `CCn1cc(C(=O)O)c(=O)c2cc3c(cc21)OCO3`, the Potency result is “inactive”.

`Nc1nc(N)c2nc(-c3ccccc3)c(N)nc2n1`: the Potency entry is “inactive”.

As to `O=C(O)C1=NN(c2ccc(S(=O)(=O)O)cc2)C(=O)C1`, the Potency result was “inactive”.

For the compound `CC(=O)C(C)C`, the Potency result was “inactive”.

`O=C1CCCCCCCCCCC1`: the Potency result is “inactive”.

`CC(O)CNCC(C)O` (stereo not given): the Potency result is “inactive”.

For the compound `NC(N)=S`, the Potency result was “inactive”.

With `CC(=O)c1nccs1`, the Potency entry was “inactive”.

Turning to `O=[N+]([O-])c1ccccc1C(F)(F)F`, the Potency result was “inactive”.

Turning to `C=C(C)CC(C)(C)C`, the Potency entry was “inactive”.

For the compound `COc1ccc([C@@H]2CC(=O)c3c(O)cc(O[C@@H]4O[C@H](CO[C@@H]5O[C@@H](C)[C@H](O)[C@@H](O)[C@H]5O)[C@@H](O)[C@H](O)[C@H]4O)cc3O2)cc1OC`, the Potency result was “inactive”.

For `CC(=O)OCCC(C)C`, the Potency entry is “inactive”.

Regarding `NCCNCCNCCN`, the Potency entry is “inactive”.

As to `N#CCC(=O)O`, the Potency result is “inactive”.

With `COc1cc(NC(=O)CC(C)=O)c(OC)cc1Cl`, the Potency result is “inactive”.

Take `Cc1cc(C)cc(O)c1`: the Potency result was “inactive”.

As to `NC1CCCCC1N` (stereo not given), the Potency entry was “inactive”.

With `CCCCCCCC(=O)O`, the Potency entry is “inactive”.

With `Nc1cccc(N)n1`, the Potency result is “inactive”.

As to `CCCOCC(C)O` (stereo not given), the Potency entry was “inactive”.

In the case of `CCCCC(=O)O`, the Potency result is “inactive”.

Turning to `C=CC(=O)NCOCCCC`, the Potency entry was “inactive”.

Consider `O=C(c1ccccc1)c1ccc(O)c(O)c1O`, for which the Potency result is “inactive”.

For `CCCOC(=O)NCCCN(C)C`, the Potency entry is “inactive”.

On to `C1CCCNCC1`, for which the Potency entry is “inactive”.

In the case of `Cc1ccc(Cl)cc1`, the Potency result is “inactive”.

On to `Cc1ccc(C)c(S(=O)(=O)O)c1`, for which the Potency result was “inactive”.

For the compound `CCCCCCCCO`, the Potency result was “inactive”.

Consider `COC(=O)CCCCC(=O)OC`, for which the Potency entry is “inactive”.

For `CC(C=O)Cc1ccc(C(C)(C)C)cc1` (stereo not given), the Potency entry is “inactive”.

For `CCc1cccc(O)c1`, the Potency entry is “inactive”.

Consider `Cc1cc(C)c(O)c(C)c1`, for which the Potency result is “inactive”.

With `CCCCCNCCCCC`, the Potency result is “inactive”.

Regarding `O=C1OC(=O)c2c(Cl)c(Cl)c(Cl)c(Cl)c21`, the Potency result was “inactive”.

In the case of `CC(=O)OC[C@H]1O[C@@](COC(C)=O)(O[C@H]2O[C@H](COC(C)=O)[C@@H](OC(C)=O)[C@H](OC(C)=O)[C@H]2OC(C)=O)[C@@H](OC(C)=O)[C@@H]1OC(C)=O`, the Potency entry was “inactive”.
